PubChem BioAssay (NCATS)
Records with an inconclusive call do not appear. Activity calls are given as the source filed them. Unless noted, the call rests on the fitted dose curve; in most records, active means well fitted curve in the direction sought with a large enough effect; inconclusive means small, poorly fitted or top-dose-only effect, or another doubt; inactive means no such curve, though single readings can be large; an effect the other way counts as inactive or inconclusive.

Legend:
[1] = target: Guanine nucleotide-binding protein G(i) subunit alpha-1 (Homo sapiens) (UniProt P63096); test: qHTS Assay for Inhibitors of RGS12 GoLoco Motif Activity (Green Fluorophore) (AID 879);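 further: negative values mean loss of peptide binding seen as reduced polarization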
In short: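 A drop in FITC polarization marked displacement of the FITC-tagged RGS12 GoLoco peptide (10 nM) from Gαi1 (50 nM). Compounds were incubated 10 min at room temperature in Tris pH 7.5 buffer containing 150 mM NaCl, 0.1 mM GDP and 0.05% NP40; unlabeled peptide titration served as control.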

[2] = qHTS Assay for Identification of Small Molecule Agonists for Thrombopoietin (TPO) Signaling Pathway (AID 917)
In short: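 Ba/F3 (mouse) + hTPO receptor + GpIIb-promoter luciferase; IL-3 withdrawn overnight; compound + 26 pM TPO (EC50), 24 hrs, 37 C, 5% CO2; Steadylite luminescence, 10 min RT.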

[3] = target: Muscarinic acetylcholine receptor M1 (Rattus norvegicus) (UniProt P08482); test: qHTS Assay for Antagonists of Acetylcholine Muscarinic M1 Receptor: Measurement of IP-One Response (AID 944); further: nearly all actives have a fitted effect of over 75% in size
In short: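 IP1 accumulation measured via TR-FRET between d2-IP1 and Eu-cryptate anti-IP1 antibody after carbachol (200 nM, EC80) stimulation for 30 min; rat M1-transfected CHO cells received compound 10 min before agonist.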

[4] = target: Pyruvate kinase (Leishmania mexicana) (UniProt Q27686); test: qHTS Validation Assay for Inhibitors of Leishmania Mexicana Pyruvate Kinase (AID 945)
In short: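 Luminescent ATP detection (PKLight) after a 1 h room-temperature reaction of 0.2 nM LmPYK E451W mutant with 0.5 mM PEP and 0.1 mM ADP at pH 7.2. Activity is normalized to DMSO-only control wells.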

[5] = target: Pyruvate kinase PKM (Homo sapiens) (UniProt P14618); test: qHTS Assay for Activators of Human Muscle Pyruvate Kinase (AID 954; active means well fitted curve in the direction sought with a large enough effect, not every such curve was filed as active)
In short: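 Compound pinned into substrate mix (0.5 mM PEP, 0.1 mM ADP), then 0.1 nM PKM2 added; 1 h, RT. Stop/detection luciferase reagent added, luminescence read. Normalized to no-inhibition and no-enzyme or reference-inhibitor controls.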

[6] = target: Alpha-galactosidase A (Homo sapiens) (UniProt P06280); test: Counterscreen for Glucocerebrosidase Inhibitors: qHTS Assay for Human alpha-Galactosidase at pH 4.5 (AID 992)
In short: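 Steps: enzyme (2 nM final), then compound across 0.7 nM to 77 uM, then 80 uM fluorogenic galactopyranoside substrate; incubate 20 min at room temperature; quench at pH 10; measure fluorescence at 365/440 nm.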

[7] = target: alpha-glucosidase (Oryza sativa, rice) (UniProt Q653V4); test: Counterscreen for Glucocerebrosidase Inhibitors: qHTS Assay for Rice alpha-Glucosidase at pH 5.0 (AID 997)
In short: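 Endpoint fluorogenic assay at pH 5.0: compounds (0.7 nM to 77 uM) titrated against 4 nM rice enzyme and 400 uM 4-MU-alpha-glucoside for 20 min at room temperature; NaOH/glycine stop, read ex 365/em 440 nm, Hill-fitted AC50.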

Measured: Potency

Pyruvate kinase (Leishmania mexicana), sequence (Q27686 2-499 E452W): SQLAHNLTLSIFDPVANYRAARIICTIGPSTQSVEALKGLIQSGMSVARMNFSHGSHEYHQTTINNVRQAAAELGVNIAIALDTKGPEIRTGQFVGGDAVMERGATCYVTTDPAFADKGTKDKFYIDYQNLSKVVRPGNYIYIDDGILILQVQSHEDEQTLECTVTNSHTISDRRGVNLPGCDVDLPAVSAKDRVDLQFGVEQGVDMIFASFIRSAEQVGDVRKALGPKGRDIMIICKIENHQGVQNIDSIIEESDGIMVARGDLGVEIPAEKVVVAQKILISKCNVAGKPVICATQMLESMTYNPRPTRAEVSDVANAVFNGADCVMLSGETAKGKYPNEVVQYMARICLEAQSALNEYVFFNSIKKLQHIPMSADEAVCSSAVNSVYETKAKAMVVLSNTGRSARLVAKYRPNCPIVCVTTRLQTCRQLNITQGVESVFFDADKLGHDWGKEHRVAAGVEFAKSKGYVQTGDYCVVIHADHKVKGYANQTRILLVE
Pyruvate kinase PKM (Homo sapiens), sequence (P14618 whole entry, looked up): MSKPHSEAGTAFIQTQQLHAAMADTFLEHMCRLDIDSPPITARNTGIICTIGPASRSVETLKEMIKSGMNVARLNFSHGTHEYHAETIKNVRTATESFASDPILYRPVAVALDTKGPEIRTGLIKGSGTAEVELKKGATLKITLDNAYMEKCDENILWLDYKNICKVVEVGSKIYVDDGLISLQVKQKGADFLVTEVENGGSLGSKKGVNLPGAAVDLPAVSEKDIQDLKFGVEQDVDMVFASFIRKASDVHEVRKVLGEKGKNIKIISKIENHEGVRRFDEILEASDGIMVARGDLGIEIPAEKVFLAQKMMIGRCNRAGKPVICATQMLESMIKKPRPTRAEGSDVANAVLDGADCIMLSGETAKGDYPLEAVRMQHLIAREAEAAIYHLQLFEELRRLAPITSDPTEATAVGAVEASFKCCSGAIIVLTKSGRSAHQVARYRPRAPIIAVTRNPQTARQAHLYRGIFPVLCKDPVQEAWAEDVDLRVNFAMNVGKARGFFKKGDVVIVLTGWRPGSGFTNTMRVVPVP
Guanine nucleotide-binding protein G(i) subunit alpha-1 (Homo sapiens), sequence (P63096 whole entry, looked up): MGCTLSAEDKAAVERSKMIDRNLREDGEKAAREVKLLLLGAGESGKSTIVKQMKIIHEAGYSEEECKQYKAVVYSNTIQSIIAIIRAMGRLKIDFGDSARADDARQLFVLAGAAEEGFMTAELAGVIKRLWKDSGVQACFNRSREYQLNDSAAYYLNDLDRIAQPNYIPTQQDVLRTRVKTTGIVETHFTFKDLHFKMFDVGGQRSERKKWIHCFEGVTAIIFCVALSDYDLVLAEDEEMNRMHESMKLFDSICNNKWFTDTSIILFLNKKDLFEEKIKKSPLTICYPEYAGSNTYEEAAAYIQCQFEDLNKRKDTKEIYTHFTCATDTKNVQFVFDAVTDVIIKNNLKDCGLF
Muscarinic acetylcholine receptor M1 (Rattus norvegicus), sequence (P08482 whole entry, looked up): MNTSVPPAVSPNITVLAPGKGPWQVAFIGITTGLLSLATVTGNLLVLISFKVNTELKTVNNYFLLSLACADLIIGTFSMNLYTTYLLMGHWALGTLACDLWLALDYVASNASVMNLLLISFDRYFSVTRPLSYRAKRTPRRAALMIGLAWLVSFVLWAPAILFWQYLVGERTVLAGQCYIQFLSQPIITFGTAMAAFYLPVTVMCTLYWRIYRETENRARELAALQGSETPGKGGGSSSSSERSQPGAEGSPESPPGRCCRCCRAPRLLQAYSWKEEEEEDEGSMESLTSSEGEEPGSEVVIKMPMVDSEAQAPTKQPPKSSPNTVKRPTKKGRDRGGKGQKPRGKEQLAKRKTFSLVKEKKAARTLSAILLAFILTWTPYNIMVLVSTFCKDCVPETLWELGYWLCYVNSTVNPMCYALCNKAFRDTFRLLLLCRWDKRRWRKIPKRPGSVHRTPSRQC
Alpha-galactosidase A (Homo sapiens), sequence (P06280 whole entry, looked up): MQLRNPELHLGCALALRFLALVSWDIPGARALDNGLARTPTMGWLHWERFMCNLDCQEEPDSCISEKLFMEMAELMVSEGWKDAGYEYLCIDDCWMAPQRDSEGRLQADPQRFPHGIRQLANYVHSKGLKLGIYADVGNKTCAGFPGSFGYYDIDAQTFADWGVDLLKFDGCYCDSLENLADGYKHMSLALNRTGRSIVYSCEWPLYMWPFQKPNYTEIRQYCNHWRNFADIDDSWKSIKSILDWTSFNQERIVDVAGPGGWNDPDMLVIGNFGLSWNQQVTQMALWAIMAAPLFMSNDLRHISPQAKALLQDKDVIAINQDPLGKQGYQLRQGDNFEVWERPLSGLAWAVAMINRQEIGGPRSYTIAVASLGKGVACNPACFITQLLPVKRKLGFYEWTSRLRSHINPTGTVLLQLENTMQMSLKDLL

Cn1cc(C(F)(F)F)nc1-c1ccc(OC[C@@H](O)CNCCOc2ccc(O)c(C(N)=O)c2)cc1
inactive: [1] | [2] | [3] | [4] | [5] | [6] | [7]
